# Screens from PubChem BioAssay.
# Rv3671c protease: Rv3671c serine protease inhibitors, primary screen, biochemical, fluorescence polarization, M. tuberculosis H37Rv. P9WHR9. inhibition, % at 5.96 µM. 320,000 compounds, 0.048% hits. AID 2606, 2010; in the data active means inhibition above about 38%;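 further: extracellular domain of Rv3671c used as enzyme; 0% = enzyme with DMSO and 100% = no enzyme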
# FadD28 FP inh: inhibitors of FadD28 bisubstrate probe binding, primary screen, biochemical, fluorescence polarization, single point; Mycobacterium tuberculosis FadD28 fatty-acid-AMP ligase; AID 588549, 2011; 360,000 compounds, 0.22% hits; inhibition, % at 12.5 µM; in the data active means inhibition above about 8.5%, passing the limit was not always enough; inconclusive means no clear call, values can overlap the other calls
# Y pestis TopoI: Yersinia pestis topoisomerase I inhibitors, primary screen, biochemical, cleavage product accumulation, plate reader, single point; 360,000 compounds, 0.064% hits; DNA topoisomerase I (Yersinia pestis CO92); Y. pestis Topo-I cleavage product accumulation; activity, % at 10 µM; AID 504884, 2011; in the data active means activity above about 50%, passing the limit was not always enough; inconclusive means no clear call, values can overlap the other calls
# Mtb bLac sens: beta-lactam sensitization of Mtb H37Rv, H37Rv; 330,000 compounds, 0.27% hits; inhibition, % at 25 µM; M. tuberculosis H37Rv growth with meropenem, percent inhibition; call rule not given here;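 further: growth measured after seven days incubation then overnight dye step; 0% = bacteria only wells and 100% = bacteria with antibiotic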
# Mtb UGM inh: M. tuberculosis UGM enzyme inhibitors, primary screen, biochemical, fluorescence polarization, single point. AID 504406, 2011. purified UGM, fluorescence polarization probe displacement. inhibition, % at 10 µM. UDP-galactopyranose mutase (Mycobacterium tuberculosis (strain ATCC 25618 / H37Rv)), …. 320,000 compounds, 0.06% hits; in the data active means inhibition above about 10%, passing the limit was not always enough; inconclusive means no clear call, values can overlap the other calls
# Target sequence (P9WIQ1 whole entry, looked up): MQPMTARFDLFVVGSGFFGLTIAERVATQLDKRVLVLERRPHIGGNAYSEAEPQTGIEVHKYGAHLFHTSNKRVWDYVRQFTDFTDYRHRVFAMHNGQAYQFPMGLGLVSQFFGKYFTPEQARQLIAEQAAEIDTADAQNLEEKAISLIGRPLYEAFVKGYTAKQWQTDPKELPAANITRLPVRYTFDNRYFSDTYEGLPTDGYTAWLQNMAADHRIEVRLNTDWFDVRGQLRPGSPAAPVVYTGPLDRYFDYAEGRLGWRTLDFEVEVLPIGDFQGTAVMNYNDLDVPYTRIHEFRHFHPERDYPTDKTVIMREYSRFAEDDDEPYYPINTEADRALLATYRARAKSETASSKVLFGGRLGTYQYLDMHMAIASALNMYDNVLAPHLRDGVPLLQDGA
# PfHsp40 yeast: rescue of yeast from PfHsp40 toxicity, primary screen, S. cerevisiae, ATP luminescence; S. cerevisiae expressing PfHsp40, growth rescue; 340,000 compounds, 0.68% hits; AID 504582, 2011; growth rescue, % at 12.5 µM; in the data active means growth rescue above about 28%, passing the limit was not always enough; inconclusive means no clear call, values can overlap the other calls;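 further: yeast W303a lacking pdr1 and pdr3 grown in galactose medium; growth measured after three days at 30 °C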
# * marks the source's active call; other numbers are inactive results; ? = inconclusive; nt = no result given. Shown are actives, neighbours in structure and some others; about 0.98% of the full set was active somewhere.
SMILES,Rv3671c protease,FadD28 FP inh,Y pestis TopoI,Mtb bLac sens,Mtb UGM inh,PfHsp40 yeast
COc1cc(OC)c2c(O)c3c(c(-c4c5c(c(O)c6c(OC)cc(OC)cc46)CO[C@@H](C)[C@H]5O)c2c1)[C@H](O)[C@H](C)OC3,9.3,10.2*,-10.3,-1.6,-0.1,-0.1
N=C(N)c1ccc(N)cc1,-3.4,0.2,-2.8,-9.9,4.3,67.3*
COc1ccc(NS(=O)(=O)c2ccc3c(c2)Cc2ccccc2-3)cn1,-18.5,-2.2,24.0,-7.6,-0.9,28.3*
O=C1C(=C(c2ccccc2)c2ccccc2)Nc2ccccc21,19.2,0.1,-1.3,39.5,-3.3,77.7*
Cc1cc(N/N=C/c2ccc(O)c(C)c2O)nc(-c2ccccc2O)n1,8.5,0.4,4.3,10.8,1.7,72.6*
S=c1[nH]ncn1/N=C/c1cccc(Oc2ccccc2)c1,-0.9,-2.0,-1.8,-15.1,3.8,106.2*
Cc1nc(NC(=O)c2ccccc2)sc1-c1csc(Nc2cccc(F)c2)n1,-13.6,nt,nt,-0.4,-1.6,nt
CCCCc1ccc(NC(=S)N2CCN(C(=O)c3ccco3)CC2)cc1,nt,-1.6,31.1,13.0,0.3,4.4
OC[C@@H]1CN(Cc2ccco2)C[C@H](n2cnc3c(N4CCN(c5ccccc5)CC4)ncnc32)O1,nt,0.7,14.0,nt,nt,nt
O=C(c1ccccc1F)N1CCN(c2cccc(C(F)(F)F)c2)CC1,4.7,1.4,10.7,-9.3,-1.5,121.5*
CN1C(=O)[C@H]2[C@@H](c3ccc(C(F)(F)F)cc3)N[C@]3(CCCN(Cc4ccco4)C3=O)[C@H]2C1=O,nt,-2.1,-4.7,nt,nt,nt
Oc1ccc(O)c(C=NNC(=S)NC2CC3CC2C2C=CCC32)c1 (configuration not stated),nt,17.8*,-15.4,nt,nt,nt
CC(=O)N1CCN(c2ccc(NC(=O)c3ccc4c(c3)OCO4)cc2)CC1,-4.6,-1.6,0.6,2.6,-0.8,105.9*
CCCCN(C(=O)c1ccccc1Br)C(c1ccc(OC)cc1)c1nc2ccccc2[nH]1 (configuration not stated),nt,-2.4,nt,nt,nt,nt
CCOC(=O)c1cc2c(ccn2C)n1Cc1ccc(Cl)cc1,4.7,1.9,5.2,1.6,-5.2,1.5
CCC(=O)Nc1cccc(-n2nnnc2SCC(=O)NCc2ccco2)c1,-3.8,0.7,1.4,-23.3,-0.1,0.2
Cc1ccc(SCCC(=O)N2CCOCC2)cc1,-8.9,-0.7,7.6,3.2,3.1,-0.3
O=S1(=O)CC(N2CCN(CCO)CC2)CN1C1CCCCC1 (configuration not stated),nt,-0.7,nt,nt,nt,nt
Cc1ccc(CNC(=O)c2ccc(NC(=O)C3=CSCCO3)cc2)cc1,-10.0,-3.3,10.8,-4.4,-0.6,-0.9
Cc1cc(C)c(NC(=O)c2cc3c(nc4sccn43)s2)c(C)c1,-9.0,-4.8,-7.9,-1.3,-0.1,66.4*
CNC(C)c1cc(OC)ccc1OC (configuration not stated),8.0,-0.6,10.0,4.4,1.0,45.4*
COc1ccc(-n2c(SCC(=O)NCC3CCCO3)nc3ccccc3c2=O)cc1Cl (configuration not stated),nt,-7.8,17.3,nt,nt,nt
C[C@H](CO)N1C[C@H](C)[C@@H](CN(C)Cc2ccncc2)Oc2c(NS(=O)(=O)c3cccs3)cccc2C1=O,0.1,-1.8,2.4,-4.8,1.2,1.5
O=C(O)c1cc(-c2ccc(/C=C3\NC(=O)N(c4ccc(Cl)cc4)C3=O)o2)ccc1Cl,4.6,10.3*,5.2,0.8,1.4,1.0
O=CC1=C(c2ccccc2)Oc2ccccc2O1,6.4,0.1,2.6,11.3,0.8,494.6*
SMILES,Rv3671c protease,FadD28 FP inh,Y pestis TopoI,Mtb bLac sens,Mtb UGM inh,PfHsp40 yeast
O=C(NCCc1ccccc1)c1ccc2nc(-c3ccco3)c(-c3ccco3)nc2c1,0.7,0.3,6.4,6.4,1.5,-0.6
CCN(CC(=O)Nc1cc(Cl)ccc1C)c1ncnc2sc(C)c(C)c12,-6.9,-20.4,28.6,11.4,0.6,33.0*
CSc1ccccc1OCc1cc(C(=O)NCCCc2ccccc2)no1,-5.0,-1.9,57.9*,?,1.2,2.3
Cc1cc2nc(-c3ccc(Cl)cc3)c(CC(C)(C)C)n2c(C)c1Br,nt,-1.3,nt,nt,nt,nt
N#C/C(=N\Nc1cccc(C(F)(F)F)c1)C(=O)c1ccsc1,1.5,0.4,2.5,1.6,7.2,?
Cc1ccc2c(Cl)c(C)c(N3CCCCC3)nc2n1,-7.5,-0.8,50.3*,9.6,1.3,-0.3
Cc1cccc(Cn2c(C(=O)OC(C)C)cc3c2ccn3C)c1,-2.4,0.0,53.7*,-2.4,-5.3,1.1
COc1ccc(/C=C/C(=O)OCC(=O)NCCCc2ccccc2)cc1OC,-10.5,0.1,8.7,3.0,-0.4,2.5
CCOc1ccc(NCc2cc3c(C(C)(C)C)nn(-c4ccccc4)c3[nH]c2=O)cc1,-2.7,-1.1,-0.7,97.3,-2.2,42.6*
Cc1ccc(C2=CC(c3ccc(C)cc3)n3ncnc3N2)cc1 (configuration not stated),-16.1,-1.4,29.9,46.0,2.3,69.0*
CC(=O)Nc1ccc(C23CC4CC(CC(C4)C2)C3)cc1,2.0,2.6,33.6,12.2,0.9,11.2
CN(c1ccc(O)cc1)S(=O)(=O)c1ccc2ccccc2c1,-8.1,nt,13.4,-1.3,0.3,-0.9
O=C(CS(=O)c1ccccc1[N+](=O)[O-])Oc1ccc(Br)cc1 (configuration not stated),-4.2,0.5,10.4,4.8,-1.5,67.6*
O=c1cc(-c2ccccc2)oc2c1CCCC2,nt,-1.2,nt,nt,nt,nt
Nc1ccn(CCCN2CCN(C(=O)C3CC3)CC2)c(=O)n1,nt,-0.7,0.2,nt,nt,nt
O=C(COc1ccc(Cl)cc1)Nc1ccc2c(c1)C(=O)NC2=O,-14.6,-0.6,4.6,-27.2,-0.1,-1.2
O=C1NC(Cc2ccccc2)c2nc3ccc(Cl)cc3c(=O)n2-c2cc3ccccc3cc21 (configuration not stated),nt,-0.2,41.3,nt,nt,nt
O=C(Nc1ccc2c(c1)OCCO2)C(c1ccnc2ccccc12)N1CCC(Cc2ccccc2)CC1 (configuration not stated),nt,-1.7,nt,nt,nt,nt
CC(=O)Nc1ccc(S(=O)(=O)Nc2nnc(C)s2)cc1,nt,-0.2,8.4,nt,nt,nt
Cc1ccnc2c1ccc1c(C)ccnc12,-31.0,0.2,3.7,80.2,-2.6,81.5*
O=c1oc2ccccc2cc1-c1csc(Cc2nc(-c3ccc(Cl)cc3)cs2)n1,-8.1,-2.1,-0.7,-4.1,-0.9,1.5
O=C(CNc1ccccc1C(=O)O)c1ccccc1,-2.9,-0.1,-0.7,-2.9,-0.8,-1.0
